Our source for the EC50 values is PubChem BioAssay AID504883 (The Scripps Research Institute Molecular Screening Center, 2011).

A number with no mark means an inactive call.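 The calls were made as follows: active = EC50 at or below 10 µM; inactive = EC50 above 10 µM.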 A value given as a limit tells only on which side of the number the result lay.

The nature of this test: fluorescence polarization artefacts without PKA proteins – biochemical, 1536-well HTS, artefact control for PKA-R1A complex activator project, dose response (AID 504883). Particulars: Cy5-IP20 peptide alone, fluorescence polarization artifact counterscreen.

In general, EC50 refers to the concentration at which the effect is half-maximal. As to `Nc1ncnc2c1nc(Br)n2[C@@H]1O[C@@H]2COP(=O)(O)O[C@H]2[C@H]1O`, the EC50 is more than 114 µM.

For `CCOP1(=O)OCC2OC(n3cnc4c(N)ncnc43)C(O)C2O1` (stereo unspecified), the EC50 was more than 114 µM.

As for `CCCC(=O)Nc1ncnc2c1ncn2[C@@H]1O[C@@H]2COP(=O)(O)O[C@H]2[C@H]1OC(=O)CCC`, the EC50 is more than 114 µM.

Consider `CCCC(=O)Nc1ncnc2c1ncn2[C@@H]1O[C@@H]2OP(=O)(O)OC[C@H]2[C@H]1OC(=O)CCC`, for which the EC50 is more than 114 µM.

With `Nc1ncnc2c1nc(Sc1ccc(Cl)cc1)n2[C@@H]1O[C@@H]2COP(=O)(O)O[C@H]2[C@H]1O`, the EC50 is more than 114 µM.

`Nc1nc2c(nc(Br)n2[C@@H]2O[C@@H]3COP(=O)(O)O[C@H]3[C@H]2O)c(=O)[nH]1`: the EC50 was more than 114 µM.
